Test results from PubChem BioAssay (EPA / NIEHS).
Calls of active or inactive are those of the source. Rule for the calls: active = hit-call score of the fitted dose curve at least 0.9, where 1 is the maximum; inactive = score below 0.9.

Target: Aryl hydrocarbon receptor (Homo sapiens) (UniProt P35869)
Assay: ATG_Ahr_CIS: Attagene CIS-FACTORIAL HepG2 Assay for human Aryl Hydrocarbon Receptor (Ahr) (AID 2282930)
Settings: HepG2 AhR cis-factorial reporter transcription; actives raise or lower the signal
Method: ATG_CIS is a cell-based, multiplexed-readout assay that uses HepG2, a human liver cell line, with measurements taken at 24 hours after chemical dosing in a 24-well plate.ATG_Ahr_CIS is one of 52 assay component(s) measured or calculated from the ATG_CIS assay. It is designed to make measurements of mRNA induction, a form of inducible reporter, as detected with fluorescence intensity signals by Reverse transcription polymerase chain reaction (RT-PCR) and Capillary electrophoresis technology.Data from the assay component ATG_Ahr_CIS was analyzed into 1 assay endpoint. This assay endpoint, ATG_Ahr_CIS, was analyzed with bidirectional fitting relative to DMSO as the negative control and baseline of activity. Using a type of inducible reporter, measures of mRNA for gain or loss-of-signal activity can be used to understand the reporter gene at the transcription factor-level as they relate to the gene AHR. Furthermore, this assay endpoint can be referred to as a primary readout, because this assay has produced multiple assay endpoints where this one serves a reporter gene function. To generalize the intended target to other relatable targets, this assay endpoint is annotated to the dna binding intended target family, where the subfamily is basic helix-loop-helix protein.
Human liver HepG2 cells are transiently transfected with multiple reporter transcription units (MRTUs) in 6-well plates using FuGene 6 reagent (Roche; 3 ml FuGene/1 mg DNA). The MRTU constructs are regulated by a cis-regulating element (promoter). […] A major difference between the CIS and TRANS system is that in CIS activities of endogenous TFs are measured, whereas the TRANS assay evaluates changes in activities of exogenous, chimeric NR-Gal4 proteins. […] At the end of 24 hour incubation, total RNA was isolated using TriZol reagent (Invitrogen). The isolated RNA is then reverse-transcribed using oligo(dT) primer and Mo-MLV reverse transcriptase (Invitrogen) with DNAse I (Ambion) treatment for 30 min. The one-tenth of the produced cDNA was amplified by PCR using Taq DNA polymerase (Invitrogen) and two reporter sequence-specific primers. The PCR products were fluorescently labeled by primer extension with 6-arboxyfluorescein (6-FAM) 5'-labeled reporter sequence-specific primer (2 min at 95 C, 20 s at 68 C and 10 min at 72 C) and these products were digested with 5U of HpaI (New England Biolabs) for 2h at 37 C. […] The raw capillary electrophoresis data was processed using Attagraph software (Attagene).

Sequence of Aryl hydrocarbon receptor (Homo sapiens) (P35869 whole entry, looked up): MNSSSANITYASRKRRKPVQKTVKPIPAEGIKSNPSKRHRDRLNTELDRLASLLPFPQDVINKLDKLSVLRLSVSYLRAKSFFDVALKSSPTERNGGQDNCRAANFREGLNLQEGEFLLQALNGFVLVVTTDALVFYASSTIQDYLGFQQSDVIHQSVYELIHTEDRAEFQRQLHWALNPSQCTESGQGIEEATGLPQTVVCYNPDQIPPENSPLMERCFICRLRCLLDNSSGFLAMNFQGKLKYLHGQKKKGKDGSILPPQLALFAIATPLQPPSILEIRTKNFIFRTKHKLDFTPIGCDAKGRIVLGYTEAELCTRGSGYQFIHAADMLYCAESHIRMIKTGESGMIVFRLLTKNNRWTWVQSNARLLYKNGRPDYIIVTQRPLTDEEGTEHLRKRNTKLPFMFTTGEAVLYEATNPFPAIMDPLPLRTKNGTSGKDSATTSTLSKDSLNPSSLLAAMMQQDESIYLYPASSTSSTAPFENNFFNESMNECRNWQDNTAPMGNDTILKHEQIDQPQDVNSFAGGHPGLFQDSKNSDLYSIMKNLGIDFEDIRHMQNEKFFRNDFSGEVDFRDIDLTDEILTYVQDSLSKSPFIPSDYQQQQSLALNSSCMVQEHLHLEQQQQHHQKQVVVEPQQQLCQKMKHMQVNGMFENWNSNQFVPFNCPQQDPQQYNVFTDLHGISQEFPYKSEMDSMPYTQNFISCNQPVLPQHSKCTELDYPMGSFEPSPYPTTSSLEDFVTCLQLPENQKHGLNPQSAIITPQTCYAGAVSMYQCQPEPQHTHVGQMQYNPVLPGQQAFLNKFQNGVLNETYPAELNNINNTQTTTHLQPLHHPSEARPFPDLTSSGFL

Row | Structure (SMILES) | outcome | AC50
1 | CC(C)C(=O)Cl | inactive | 
2 | N#Cc1cccc(C#N)c1 | inactive | 
3 | CCC(=O)c1ccc(Cl)cc1 | inactive | 
4 | CC(C)CCCCCCCOC(=O)c1ccccc1C(=O)OCCCCCCCC(C)C | inactive | 
5 | C[C@]12CC[C@H]3[C@@H](CC[C@@]45O[C@@H]4C(O)=C(C#N)C[C@]35C)[C@@H]1CC[C@@H]2O | inactive | 
6 | O=S(=O)(O)O | inactive | 
7 | O=P(O)(Oc1ccccc1)Oc1ccccc1 | inactive | 
8 | [CH3][Sn]([Cl])([Cl])[Cl] | inactive | 
9 | CC(Cc1ccc(C(C)(C)C)cc1)CN1C[C@@H](C)O[C@@H](C)C1 (stereo not given in full) |  | 33.4 µM (active)
10 | CCC(C)c1cc(C(C)(C)C)cc(-n2nc3ccccc3n2)c1O (stereo not given) | inactive | 
11 | SCc1ccco1 | inactive | 
12 | CC1(C)C(=O)NC(=O)NC1=O | inactive | 
13 | CC(C)C#N | inactive | 
14 | C=CC(=O)OCC(CC)CCCC (stereo not given) | inactive | 
15 | COc1cc(OC)nc(Oc2cccc(Oc3nc(OC)cc(OC)n3)c2C(=O)O)n1 |  | 57.5 µM (active)
16 | Nc1cc(Cl)cc(Cl)c1 | inactive | 
17 | O=CNC(N1CCN(C(NC=O)C(Cl)(Cl)Cl)CC1)C(Cl)(Cl)Cl (stereo not given) | inactive | 
18 | CC(C)(O)C#N | inactive | 
19 | [Cl-].[Cl-].[Cl-].[Yb+3] | inactive | 
20 | CCOC(=O)N(C)N=O | inactive | 

Row | Structure (SMILES) | outcome | AC50
21 | CCc1cccc(C)c1N(C(=O)CCl)[C@@H](C)COC | inactive | 
22 | O=C=Nc1ccccc1 |  | 9.05 µM (active)
23 | C[N+](C)(C)CC(=O)[O-] | inactive | 
24 | Cc1ccc(N(SC(F)(Cl)Cl)S(=O)(=O)N(C)C)cc1 | inactive | 
25 | O=S(=O)(c1ccccc1)c1ccccc1 | inactive | 
26 | CC(=O)/C=C/c1ccccc1 | inactive | 
27 | Cc1ccc(OP(=O)(Oc2ccc(C)cc2)Oc2ccc(C)cc2)cc1 (tested in a mixture with another compound) | inactive | 
28 | Cc1ncc(C[n+]2csc(CCO)c2C)c(N)n1 | inactive | 
29 | c1ccc(P(c2ccccc2)c2ccccc2)cc1 | inactive | 
30 | C[C@]12CCC(=O)C(O)=C1CC[C@@H]1[C@@H]2CC[C@]2(C)C(=O)CC[C@@H]12 |  | 31.2 µM (active)
31 | CCC[N+](=O)[O-] |  | 68.9 µM (active)
32 | CSc1nc(N=[N+]=[N-])nc(NC(C)C)n1 | inactive | 
33 | C=COCCCl | inactive | 
34 | CC(C)CCCCCCCOP(=O)(Oc1ccccc1)Oc1ccccc1 | inactive | 
35 | CN1C[C@H](C(=O)N[C@]2(C)O[C@@]3(O)[C@@H]4CCCN4C(=O)[C@H](Cc4ccccc4)N3C2=O)C=C2c3cccc4[nH]cc(c34)C[C@H]21 | inactive | 
36 | Oc1ccc(Cl)cc1 | inactive | 
37 | CCCCCCCCCCCC#N | inactive | 
38 | Cc1cc(C)c(C2=C(OC(=O)CC(C)(C)C)C3(CCCC3)OC2=O)c(C)c1 | inactive | 
39 | CC[N+](=O)[O-] | inactive | 
40 | O=P1(NCCCl)OCCCN1CCCl (stereo not given) | inactive | 
